# PubChem BioAssay AID504467 (National Center for Advancing Translational Sciences (NCATS), 2011)
# Screen size: about 330,000 compounds; about 7,700 (2.3%) were called active. Another 26% or so got no clear call; they are omitted. Calls come from the whole dose curve; as a rule, active = well fitted inhibition curve with a large enough effect; inconclusive = small, poorly fitted or top-dose-only effect, or effect the other way; inactive = flat fitted curve, though single readings scatter. The list comes from a sample in which actives are over-represented; it also holds similar structures and randomly drawn compounds. Entries that show only a call come without a potency.
# Assay: qHTS screen for small molecules that inhibit ELG1-dependent DNA repair in human embryonic kidney (HEK293T) cells expressing luciferase-tagged ELG1; note: nearly all actives have a fitted effect of over 55% in size
# Details: HEK293T ELG1-luciferase reporter, luminescence, 16 h, DNA damage induced by 5-fluorouridine; series mostly up to 46.1 µM
# In short: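 Reporter activity after DNA damage by 5-fluorouridine is monitored. Compound-treated cells incubate 16 hr at 37 °C, then ONE-Glo is added for 30 min before luminescence reading.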
# Potency is the fitted concentration of half-maximal effect.
row,Structure (SMILES),Potency
1,O=C(COc1ccc(F)cc1Br)NCC1COc2ccccc2O1 (stereo unspecified),inactive
2,O=S(=O)(c1ccc(SCc2ccc(Br)cc2)nc1)N1CCOCC1,inactive
3,CCn1cc(C(=O)NCCO)c(=O)c2cc(F)c(N3CCN(C)CC3)cc21,inactive
4,CN(C)C(CNC(=O)Cc1ccc([N+](=O)[O-])cc1)c1ccccc1 (stereo unspecified),inactive
5,Cc1ccc(F)cc1NC(=O)N1CCCN(c2ccc(C(F)(F)F)cn2)CC1,5.17 µM (active)
6,CCCn1c(SCC(=O)N2CCc3ccccc32)nnc1-c1ccncc1,inactive
7,C/C(N)=C(/C#N)C(=O)COC(=O)c1cc(-c2cccc(Br)c2)nc2ccccc12,11.6 µM (active)
8,COc1ccc(-c2[nH]nc3c2C(c2ccncc2)C(C#N)=C(N)O3)cc1 (stereo unspecified),inactive
9,CC1CC(C)CN(S(=O)(=O)c2ccc(C(=O)NN3CCOCC3)cc2)C1 (stereo unspecified),inactive
10,COc1ccc(CCN(C)C(=O)C2CCCN(Cc3ccc(OC)c(OC)c3)C2)cc1OC (stereo unspecified),inactive
11,C#CCOCCOCCOCCNc1nc(N2CCN(C(=O)[C@H](CCCN=C(N)N)n3cc(C(N)[C@@H](C)CC)nn3)CC2)nc(N2CCN(C(=O)[C@H](CO)n3cc([C@@H](N)C(C)C)nn3)CC2)n1 (stereo partly specified),inactive
12,CCCN(CCC)CCNC(=O)c1cc2c(C)nc3ccccc3c2o1,inactive
13,COc1ccc(NC(=O)Cn2ncn3c(cc4ccccc43)c2=O)c(OC)c1OC,inactive
14,CCOC(=O)c1c(C)[nH]c2c1-c1ccccc1C(=O)C2=O,2.91 µM (active)
15,O=C(Nc1ccccc1-c1ccccc1)c1cccs1,inactive
16,CC(/C=C/c1ccccc1)=N\NC(=O)C1CC1(C)c1ccccc1 (stereo unspecified),23.1 µM (active)
17,COC(=O)C(C)Sc1ccc2nnc(-c3cccc(F)c3)n2n1 (stereo unspecified),inactive
18,CCNS(=O)(=O)c1ccc(CCC(=O)N2CCN(c3ccc(OC)cc3)CC2)cc1,inactive
19,COc1cc(C(=O)N(Cc2ccc(N(C)C)cc2)C2CCS(=O)(=O)C2)cc(OC)c1OC (stereo unspecified),inactive
20,Cc1ccccc1N1CCN(C2CCCN(C(=O)c3ocnc3C)C2)CC1 (stereo unspecified),inactive
21,COc1ccc(NC(=O)CN(C)C(=O)c2cc(C3CC3)nn2-c2ccccc2)cc1,inactive
22,O=C(CSCc1ccc(Cl)cc1)N1CCN(Cc2ccc3c(c2)OCO3)CC1,20.6 µM (active)

row,Structure (SMILES),Potency
1,COc1ccc(NC(=O)COC(=O)c2n[nH]c3ccccc23)c(OC)c1,inactive
2,CCN(CC(=O)Nc1ccc(OC)cc1)C(=O)c1ccc(Cl)c(S(=O)(=O)N2CCCC2)c1,inactive
3,CCN(CC)CCCNC(=O)c1c(O)c2cc(F)cc3c2n(c1=O)C(C)CC3 (stereo unspecified),inactive
4,COc1ccc(/C=C2\CCCC3C2=NN(C(=O)c2scnc2C)C3c2ccc(OC)cc2)cc1 (stereo unspecified),18.4 µM (active)
5,CC(C)(C)c1ccc(NC(=O)NCc2ccco2)cc1,inactive
6,CCN(CC)S(=O)(=O)c1ccc(N2CCOCC2)c(NC(=O)c2ccc(=O)n(C)n2)c1,inactive
7,O=C(CNC(=O)c1ccccc1Br)NCCSc1ccc(Br)cc1,inactive
8,O=C(Nc1cccc(Cl)c1)C1CCCN(c2cnccn2)C1 (stereo unspecified),inactive
9,CC1C(=O)C(C)C(c2ccc(O)cc2)NC1c1ccc(O)cc1 (stereo unspecified),inactive
10,Cc1ccc(-c2nn(-c3ccccc3)cc2C(=O)NCCCN2CCCC2=O)cc1,inactive
11,O=C(Nc1cc(Cl)ccc1N1CCOCC1)c1ccc(N2CCCC2=O)cc1,inactive
12,O=C(NCCc1c[nH]c2ccccc12)C1CCN(Cc2ccc(Br)cc2)CC1,inactive
13,CCOC(CNC(=O)C1CCN(S(=O)(=O)c2ccc3nc4c(c(C(=O)O)c3c2)CC(C)CC4)CC1)OCC (stereo unspecified),inactive
14,Cc1cc(C(=O)Nc2c(C)nn(Cc3ccccc3)c2C)on1,inactive
15,COc1ccc(-c2nc(CS(=O)(=O)CC(=O)NCc3cccc(Br)c3)c(C)o2)cc1,inactive
16,O=C(c1cccc(F)c1)N1CCN(c2ccc([N+](=O)[O-])c(N3CCCCC3)c2)CC1,inactive
17,CC(C)(C)OC(=O)C1=C(CO)CS[C@@H]2[C@H](NC(=O)Cc3ccccc3)C(=O)N12,inactive
18,CCN(c1ccccc1)S(=O)(=O)c1cccc(C(=O)O)c1,inactive
19,Cn1cccc1C(=O)OCC(=O)NCCc1ccccc1,inactive
20,CCOc1ccccc1NC(=S)NC(=O)CCc1ccccc1,inactive
21,Brc1ccc2c(c1)[C@H]1OCC[C@H]1[C@@H](c1cccs1)N2,20.6 µM (active)
22,CCOc1ccc(-n2c(SCC(=O)Nc3cc(C(=O)O)ccc3Cl)nc3ccccc3c2=O)cc1,inactive

row,Structure (SMILES),Potency
1,COc1ccc(OC)c(NC(=O)COC(=O)Cc2ccsc2)c1,inactive
2,CC(C)c1ccc(S(=O)(=O)N2CCN(C(C)C(=O)NC3CCCC3)CC2)cc1 (stereo unspecified),inactive
3,CCn1c(/C=C/c2ccc([N+](=O)[O-])o2)nc2ccccc2c1=O,16.4 µM (active)
4,CC1CN(S(=O)(=O)c2ccc(C(=O)NN3CCN(C)CC3)cc2)CC(C)O1 (stereo unspecified),inactive
5,Nc1nnc(SCC(=O)Nc2ccc3nc(SCC(=O)Nc4ccccc4)sc3c2)s1,1.84 µM (active)
6,Cc1cc2oc(=O)cc(CN3CCN(Cc4ccccc4)CC3)c2cc1C,inactive
7,Cc1ccc(NC(=O)C/C(N)=N/O)cc1Cl,inactive
8,CCOC(=O)N1CCN(C(=O)c2ccc(S(=O)(=O)Nc3cccc(C(F)(F)F)c3)cc2)CC1,inactive
9,Cc1ccc(NC(=O)N2CCC(c3nc4c(nnn4Cc4c(F)cccc4Cl)c(=O)[nH]3)CC2)cc1,18.4 µM (active)
10,CCC(=O)Nc1ccc(S(=O)(=O)NCC2CCCO2)cc1 (stereo unspecified),inactive
11,O=C(CCC(=O)c1cccs1)NCc1ccccc1,inactive
12,CN(C(=O)CSc1nnc(-c2ccc3c(c2)OCO3)o1)C1CCS(=O)(=O)C1 (stereo unspecified),inactive
13,CC(C)CC(O)C1CCN(C(=O)CCc2nnc(-c3ccc4c(c3)OCO4)o2)CC1 (stereo unspecified),inactive
14,CC(=O)N1CCN(c2ccccc2NC(=S)NC(=O)c2cc3ccccc3o2)CC1,inactive
15,Cc1noc(C)c1S(=O)(=O)N(C)C[C@H]1Oc2ccc(NC(=O)C3CC3)cc2C(=O)N([C@H](C)CO)C[C@@H]1C,inactive
16,C/C(N)=C(/C#N)C(=O)COC(=O)c1cc(-c2ccccc2)nc2ccc(Br)cc12,inactive
17,CCN(CC)S(=O)(=O)c1ccc(N(C)Cc2cccc(OC)c2OC)nc1,13 µM (active)
18,CCOC(=O)CSc1nc(N2CCOCC2)c2c(c1C#N)CC(C(C)C)OC2 (stereo unspecified),inactive
19,NC(=O)c1ccc(Nc2ccc3c(c2)CCC3)c([N+](=O)[O-])c1,11.6 µM (active)
20,Cc1ccc(OCC(=O)N/N=C\c2ccco2)c(C)c1,inactive
21,CC(C)CNC(=O)C1CCCN(S(=O)(=O)c2ccc(-n3cnnn3)cc2)C1 (stereo unspecified),inactive
22,CC(C)CC1NC(=O)c2cc(Cl)ccc2-n2c1nc1ccccc1c2=O (stereo unspecified),inactive
